{
  "source": "PubChem BioAssay AID686979",
  "about": "(National Center for Advancing Translational Sciences (NCATS), 2013)",
  "note": "Values joined by “and” are separate entries in the source; they are usually repeats but may differ in a detail not shown here. Equal values may be shown once. Screen size: about 420,000 compounds; about 50,000 (12%) were called active. Roughly 26% stayed inconclusive and do not appear here. Calls come from the whole dose curve; as a rule, active = well fitted inhibition curve with a large enough effect; inconclusive = small, poorly fitted or top-dose-only effect; inactive = flat fitted curve, though single readings scatter. Many of the other results were omitted from the sample, so actives are more common in it than they were. % is set by controls: 0 for no effect and ±100 for the full control effect; potency is the fitted concentration of half-maximal effect.",
  "data": [
    {"test": "qHTS for Inhibitors of human tyrosyl-DNA phosphodiesterase 1 (TDP1): qHTS in cells in presence of CPT; note: nearly all actives have a fitted effect of over 55% in size", "conditions": "chicken DT40 Tdp1-/-;hTDP1 cells + 20 nM CPT, ATP luminescence, 48 h; series mostly up to 46.2 µM; activity change, negative = growth inhibition: at the top concentration", "excerpt": "Human tyrosyl-DNA phosphodiesterase 1 (TDP1) is a novel repair gene, and we propose to use it as a new target for anticancer drug development. TDP1 is not an essential protein, but under treatment with topoisomerase I poison (camptothecin: CPT), TDP1 works as a critical factor for cell survival. To directly identify novel TDP1 inhibitors active in a cellular environment, we have knocked-out the Tdp1 gene in chicken DT40 cells (Tdp1-/-) and generated a complemented counterpart cells that contains a stable transfection of the human TDP1 gene (Tdp1-/-;hTDP1 cells). For the primary screen, Tdp1-/-;hTDP1 cells will be exposed to small molecules in the presence or absence of CPT, and their growth kinetics will be evaluated after 48 hours by measuring ATP activity. […] The hit compounds will then be evaluated in the presence or absence of CPT using Tdp1-/- cells. […] In tertiary assays, biochemical gel-based assays will be used to assess whether the hit compounds specifically target TDP1. To this end, we have screened this cell line against the MLSMR in two primary screens. In one screen we add CPT and in the other we screen in the absence of CPT; this AID represents the screen where CPT was present. NIH Chemical Genomics Center [NCGC] NIH Molecular Libraries Probe Centers Network [MLPCN] MLPCN Grant: MH095538 Assay Submitter (PI): Yves Pommier, NCI\nDT40-hTDP1 cells with 20 nM Camptothecin (add 20 microL of 1 mM CPT stock in 1 L of cell culture medium) were dispensed at 400 cells/5microL/well in tissue culture treated 1536-well white wall/solid bottom assay plates (Greiner Bio-One North America, NC, U.S.A.) using a Multidrop Combi 8 channel dispenser (Thermo Fisher, Waltham, MA, USA). 23 nL compounds and controls were transferred using the pin tool (Kalypsys, San Diego, CA, USA) to the assay plates. The assay plates were then incubated at 37 masculineC for a minimum 48 hr. Three microL of Cell Titer Glo solution was added to the plates and incubated at RT in dark for 30 min. Luminescence was read using ViewLux (Perkin Elmer) with 1 sec exposure slow speed, high gain and 2x binning.", "values": [
      {"smiles": "N#Cc1c(Cl)c(Cl)c(Cl)c(C#N)c1Cl", "Potency": "178 nM (active) and 651 nM (active)"},
      {"smiles": "CC(C)Oc1cccc(C(=O)C2CCCN(C3CCOCC3)C2)c1", "note": "(centres undefined)", "activity change, negative = growth inhibition": "-16.9% (inactive)"},
      {"smiles": "COc1ccc(N=Cc2c(O)n(C)c(=O)[nH]c2=O)cc1", "activity change, negative = growth inhibition": "1.34% (inactive)"},
      {"smiles": "CC1CCCCN1Cc1cccnc1", "note": "(centres undefined)", "activity change, negative = growth inhibition": "-3.72% (inactive)"},
      {"smiles": "CCOP(=O)(OCC)C(NC(=O)c1ccc(C)cc1)C(Cl)(Cl)Cl", "note": "(centres undefined)", "activity change, negative = growth inhibition": "18.9% (inactive)"},
      {"smiles": "O=C(OCCN1CCOCC1)C1(c2ccccc2)CCCC1", "activity change, negative = growth inhibition": "7.49% (inactive)"},
      {"smiles": "CN1CCN(C(=O)O[C@@H]2c3nccnc3C(=O)N2c2ccc(Cl)cn2)CC1", "activity change, negative = growth inhibition": "6.19% (inactive)"},
      {"smiles": "COc1cc(C2c3cc4c(cc3C(O)C3COC(=O)C23)OCO4)cc(OC)c1OC", "note": "(centres undefined)", "Potency": "44.7 nM (active) and 13 nM (active)"},
      {"smiles": "COC(=O)C(O)(c1ccc(NC(=O)c2ccco2)c(OC)c1)C(F)(F)F", "note": "(centres undefined)", "activity change, negative = growth inhibition": "-6.8% (inactive)"},
      {"smiles": "CCOc1ccc(-c2cc(C)[n+](CCN(CC)CC)c(-c3ccc(OCC)cc3)c2)cc1", "Potency": "0.206 µM (active)"},
      {"smiles": "CC[N+]1(CCOC(=O)C(O)(c2ccccc2)c2ccccc2)CCCCC1", "activity change, negative = growth inhibition": "3.37% (inactive)"},
      {"smiles": "CN1CC[C@H](c2c(O)cc(O)c3c(=O)cc(-c4ccccc4Cl)oc23)[C@H](O)C1", "Potency": "0.0944 µM (active)"},
      {"smiles": "C[C@@]1([C@@H](NP(=O)(c2ccccc2)c2ccccc2)c2ccccc2)C[C@H]1CCO", "Potency": "9.2 µM (active)"},
      {"smiles": "c1cc2c(cc1[C@H]1OC[C@H]3[C@@H]1CO[C@@H]3c1ccc3c(c1)OCO3)OCO2", "activity change, negative = growth inhibition": "-10.6% (inactive)"},
      {"smiles": "COc1cc(OC)cc(C2(C#N)CCN(C)CC2)c1", "activity change, negative = growth inhibition": "-17.9% (inactive)"},
      {"smiles": "COc1cc(C[C@H](C)N)c(OC)cc1Br", "activity change, negative = growth inhibition": "-28.4% [at 92.5 µM] (inactive)"},
      {"smiles": "CC1(C)Cc2c(C#N)c(N3CCNCC3)nc(-c3ccco3)c2CS1", "Potency": "18.4 µM (active)"},
      {"smiles": "COc1ccc2c(c1O)-c1cccc3c1[C@@H](C2)N(C)CC3", "activity change, negative = growth inhibition": "4.93% (inactive)"},
      {"smiles": "CCOc1ccc(CN(CCCl)CCCl)cc1C(=O)OC", "Potency": "4.11 µM (active)"},
      {"smiles": "COC1=C[C@]23CCCN2CCc2cc4c(cc2[C@@H]3[C@@H]1O)OCO4", "activity change, negative = growth inhibition": "-3.38% [at 9.04 µM] (inactive)"},
      {"smiles": "Cc1cc(=O)oc2c(C)c(OCC(=O)N3CCN(Cc4ccc5c(c4)OCO5)CC3)ccc12", "activity change, negative = growth inhibition": "-22.7% (inactive)"},
      {"smiles": "N[C@H](Cc1o[nH]c(=O)c1Cl)C(=O)O", "activity change, negative = growth inhibition": "14% (inactive)"},
      {"smiles": "CCN(N=Nc1nonc1OC)c1nonc1OC", "activity change, negative = growth inhibition": "7.39% (inactive)"},
      {"smiles": "COC(=O)C1=C(c2ccc(F)cc2OCc2ccccc2)C[C@@H]2CC[C@H]1N2C(=O)NCc1ccc(OC)c(OC)c1", "Potency": "18.4 µM (active)"},
      {"smiles": "C[C@@]12CCC3C(CC[C@@H]4CC(O)CC[C@@]34C)C1CCC2O", "note": "(some centres undefined)", "activity change, negative = growth inhibition": "-0.552% (inactive)"},
      {"smiles": "CO[C@@H]1C[C@@H](C[C@H]2CC[C@H](C)[C@@H]([C@@H](C)C(=O)O)O2)O[C@]2(O[C@](C)([C@H]3CC[C@@](C)(C4OC([C@H]5O[C@@](O)(CO)[C@H](C)C[C@@H]5C)C[C@@H]4C)O3)C[C@H]2C)[C@@H]1C", "note": "(some centres undefined)", "Potency": "0.588 µM (active)"},
      {"smiles": "C[C@]12CCC3C(CC[C@H]4[C@H](O)[C@H](O)CC[C@]34C)C1CC[C@@H]2O", "note": "(some centres undefined)", "activity change, negative = growth inhibition": "2.04% (inactive)"},
      {"smiles": "Cc1cc(C)c2c(c1)NP(=S)(c1ccccc1)N2", "note": "(centres undefined)", "activity change, negative = growth inhibition": "-19.6% (inactive)"},
      {"smiles": "CC[N+](CC)(CC)CCCCCCCCCC[N+](CC)(CC)CC", "activity change, negative = growth inhibition": "8.35% (inactive)"},
      {"smiles": "c1cncc(CNC2=NCCC2)c1", "activity change, negative = growth inhibition": "3.64% (inactive)"},
      {"smiles": "O=C1NC(=O)N(CCc2ccc(F)cc2)C(=O)/C1=C/C=C/c1ccccc1", "Potency": "3.26 µM (active)"},
      {"smiles": "O=C(COc1ccc2ccccc2c1)N1CCN(Cc2ccncc2)CC1", "activity change, negative = growth inhibition": "-27.5% (inactive)"},
      {"smiles": "COC(=O)CN(CCCl)P1(=O)OCCCN1CCCl", "note": "(centres undefined)", "activity change, negative = growth inhibition": "6.16% (inactive)"},
      {"smiles": "C=CCn1c(O)c(/C=N/N2CCOCC2)c(=O)[nH]c1=S", "activity change, negative = growth inhibition": "-0.159% (inactive)"},
      {"smiles": "O=C(O)c1cc[c]([Sb](=[O])([OH])[OH])cc1[N+](=O)[O-]", "activity change, negative = growth inhibition": "-6.27% (inactive)"},
      {"smiles": "Cc1ccc(C)c(NC2=NCCCS2)c1", "activity change, negative = growth inhibition": "-1.13% (inactive)"},
      {"smiles": "CCOC(=O)[C@]12Cc3cc(OC)ccc3[C@H]1N(C(C)C)C(=O)c1ccccc12", "Potency": "13 µM (active)"},
      {"smiles": "OC(CNC1CCCCC1)c1ccccc1", "note": "(centres undefined)", "activity change, negative = growth inhibition": "-3.92% (inactive)"},
      {"smiles": "COC(=O)C1=C(c2cc3ccccc3s2)C[C@@H]2CC[C@H]1N2C(=O)NCCO", "activity change, negative = growth inhibition": "-29.3% (inactive)"},
      {"smiles": "O=C(CCC(=O)N1C[C@H]2C[C@@H](C1)c1cccc(=O)n1C2)NCc1ccccc1C(F)(F)F", "activity change, negative = growth inhibition": "-3.15% (inactive)"},
      {"smiles": "CC(C)N(CC#CCC1(O)c2ccccc2-c2ccccc21)C(C)C", "activity change, negative = growth inhibition": "-13.8% (inactive)"},
      {"smiles": "CCCCCn1c(=O)c(C(=O)NCc2ccccn2)c(O)c2ccccc21", "Potency": "20.6 µM (active)"},
      {"smiles": "Cc1cc(C=C2C(=O)NC(=O)NC2=O)c(C)n1-c1ccncc1", "activity change, negative = growth inhibition": "-1.71% (inactive)"},
      {"smiles": "CC(C)Nc1nc(Cl)nc(NC(C)C)n1", "Potency": "inactive"},
      {"smiles": "COC(=O)C1=C(c2cccc(OCc3ccccc3)c2)C[C@@H]2CC[C@H]1N2C(=O)NNCc1ccccc1", "Potency": "20.6 µM (active)"},
      {"smiles": "CN(C)CC1CCCCC1=O", "note": "(centres undefined)", "Potency": "5.8 µM (active)"},
      {"smiles": "O=C(COC(=O)Cc1ccccc1)Nc1ccc(F)cc1", "activity change, negative = growth inhibition": "38.9% (inactive)"},
      {"smiles": "C=Cn1ccnc1P(=S)(c1cc(N(CC)CC)ns1)c1nccn1C=C", "activity change, negative = growth inhibition": "-23.1% (inactive)"},
      {"smiles": "CC(=O)Cc1ccc(OC(C)C)cc1", "activity change, negative = growth inhibition": "-0.0899% (inactive)"},
      {"smiles": "COc1ccc2[nH]c3c(c2c1)CCN[C@H]3C", "activity change, negative = growth inhibition": "5.04% (inactive)"},
      {"smiles": "CCOC(=O)C1=C(C)OC(N)=C(C(=O)OC)C12C(=O)Nc1ccc(Br)cc12", "note": "(centres undefined)", "activity change, negative = growth inhibition": "-0.924% (inactive)"},
      {"smiles": "COc1cccc(-c2nc3ccc(N4CCN(C)CC4)cc3[nH]2)c1", "activity change, negative = growth inhibition": "-18.1% (inactive)"},
      {"smiles": "CCC(=NCCCO)c1c(O)n(-c2ccc(OC)cc2)c(=O)[nH]c1=O", "activity change, negative = growth inhibition": "3.97% (inactive)"},
      {"smiles": "COC(=O)C1=C(c2cc3ccccc3s2)C[C@@H]2CC[C@H]1N2C(=O)NC(C)C", "Potency": "23.1 µM (active)"},
      {"smiles": "c1ccc(C(CN2CCCCC2)c2ccccc2)cc1", "activity change, negative = growth inhibition": "-0.305% (inactive)"},
      {"smiles": "COC(=O)C1=C(c2ccccc2)C[C@@H]2CC[C@H]1N2C(=O)N1CCCCC1", "Potency": "5.8 µM (active)"},
      {"smiles": "CC(=O)Nc1ccccc1C(=O)OCC(=O)c1cccc2ccccc12", "activity change, negative = growth inhibition": "-14.8% (inactive)"},
      {"smiles": "COC(=O)CN1C(=O)C2(C(C(=O)OC)=C(N)Oc3ccccc32)C2=C1CC(C)(C)CC2=O", "note": "(centres undefined)", "activity change, negative = growth inhibition": "-17.2% (inactive)"},
      {"smiles": "c1ccc2sc(C3CCCNC3)nc2c1", "note": "(centres undefined)", "activity change, negative = growth inhibition": "-7.24% (inactive)"},
      {"smiles": "CC1([N+](=O)[O-])COP(=O)(Nc2ccc(F)cc2)OC1", "note": "(centres undefined)", "activity change, negative = growth inhibition": "0.366% (inactive)"},
      {"smiles": "O=c1[nH]c(=O)n(CCc2ccc(F)cc2)c(O)c1/C=N/N1CCCCC1", "activity change, negative = growth inhibition": "3.95% (inactive)"},
      {"smiles": "c1ccc(CCN2CCC3(CC2)OCCO3)cc1", "activity change, negative = growth inhibition": "5.99% (inactive)"},
      {"smiles": "COc1ccc(CNC(=O)c2cc3c(-c4ccccc4F)nn(C)c3s2)c(OC)c1", "Potency": "4.11 µM (active)"},
      {"smiles": "Cc1ccc(Cn2nnnc2CN2CCC(n3nnc4ccccc43)CC2)cc1", "activity change, negative = growth inhibition": "-24.7% (inactive)"}
    ]}
  ]
}
